Hit rate of the full screen: of about 5,500 compounds, about 2,000 (36%) were called active. Inconclusive results (about 18%) are left out. No stated cut-off is given here; in the data, active means normalized growth mostly below about 0.91 (no sharp cut-off); inconclusive means no clear call, values can overlap the other calls; inactive means mostly above about 0.92. The list shows a part of the results.
Assay: chemical genetic growth profiling, strain panel (AID 1159580);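 further: tested at 20 µM; growth read once vehicle control cultures reached saturation at 30 °C; 1 = growth at the plate median or of vehicle wells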
Details: S. cerevisiae deletion strains, growth OD

Measured: normalized growth

N[C@H](CCCCCP(=O)(O)O)C(=O)O
inactive: locus YAL013W, strain DEP1, stronger effect = lower value 0.989 | locus YAL040C, strain CLN3, stronger effect = lower value 1.06 | locus YCL061C, strain MRC1 (second series), stronger effect = lower value 1.01 | locus YER002W, strain NOP16, stronger effect = lower value 1 | locus YGR078C, strain PAC10, stronger effect = lower value 1 | locus YJR075W, strain HOC1, stronger effect = lower value 1.01 | locus YMR263W, strain SAP30, stronger effect = lower value 1.01 | locus YNL128W, strain TEP1, stronger effect = lower value 0.987 | locus YNL153C, strain GIM3, stronger effect = lower value 1.02 | locus YNL175C, strain NOP13, stronger effect = lower value 0.994 | locus YNL197C, strain WHI3, stronger effect = lower value 0.968 | locus YNL224C, strain SQS1, stronger effect = lower value 1 | locus YOR083W, strain WHI5 (second series), stronger effect = lower value 0.964 | locus YPL055C, strain LGE1, stronger effect = lower value 0.997 | locus YPL241C, strain CIN2, stronger effect = lower value 1

Reference: PubChem BioAssay AID1159580 (chemical genetic matrix, 2015)
